Measurements taken from PubChem BioAssay (NCATS).
Inconclusive results are not listed. A call without a number means that no potency is given here. Calls of active or inactive are those of the source. The call rests on the fitted dose curve; in most records, active means well fitted curve in the direction sought with a large enough effect; inconclusive means small, poorly fitted or top-dose-only effect, or another doubt; inactive means no such curve, though single readings can be large; an effect the other way counts as inactive or inconclusive.

Experiments:
[1] = biological target: ATP-dependent 6-phosphofructokinase (Trypanosoma brucei brucei) (UniProt O15648); assay: qHTS Assay to Find Inhibitors of T. brucei phosphofructokinase: hit validation (AID 492961); conditions: T. brucei PFK, ADP-Glo luminescence; series mostly up to 24.3 µM
Procedure, shortened: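 Luminescence from ADP-Glo reports ADP generated as T. brucei PFK (1.25 nM) phosphorylates 0.5 mM fructose-6-phosphate using 0.1 mM ATP. Reactions ran 45 min at room temperature, pH 8.0.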

[2] = S16 Schwann cell viability assay (CellTiter-Glo assay) (AID 624031); conditions: S16 rat Schwann cells viability, 24 h; series mostly up to 25.7 µM;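 further: cellular ATP luminescence as a viability measure; nearly all actives have a fitted effect of over 70% in size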
Procedure, shortened: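 Native S16 rat Schwann cells, 500-750 cells/well in DMEM with 10% FBS, dosed with compound after overnight culture and incubated 24h at 37 degree Celsius/5% CO2. Viability by CellTiter-Glo luminescence; % activity normalized to no-cell wells and DMSO-treated cells.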

[3] = S16 Schwann cell PMP22 intronic element firefly luciferase assay (AID 624032); conditions: S16 rat Schwann cells, PMP22 element FLuc, 24 h; series mostly up to 25.7 µM; further: nearly all actives have a fitted effect of over 30% in size; further: potency means the concentration at half of the fitted maximal effect
Procedure, shortened: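 Rat S16 Schwann cells stably carrying firefly luciferase driven by a PMP22 intronic element, in 10% FBS, treated 24 h at 37 C. ONE-Glo luminescence normalized to PTC124 control and DMSO (0%); curves classed by r2, magnitude and activity.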

[4] = test system: 3D7; assay: qHTS profiling for inhibitors of Plasmodium falciparum proliferation (AID 504749); further: nearly all actives have a fitted effect of over 60% in size; conditions: P. falciparum in erythrocytes, SYBR Green DNA, 72 h; series mostly up to 12.8 µM
Procedure, shortened: (§1)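 Each compound contacts P. falciparum-infected red blood cells for 72 h at 37 C; lysis buffer (Tris, EDTA, saponin, Triton X, SYBR Green I) is added and fluorescence measured next morning; values normalized to controls.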

[5] = test system: AS120; assay: as above; conditions: P. falciparum in erythrocytes, SYBR Green DNA, 72 h; series mostly up to 28.7 µM
Procedure, shortened: as §1

[6] = test system: CP194; assay: as above; conditions: P. falciparum in erythrocytes, SYBR Green DNA, 72 h; series mostly up to 12.8 µM
Procedure, shortened: as §1

[7] = test system: CP203; assay: as above; conditions: P. falciparum in erythrocytes, SYBR Green DNA, 72 h; series mostly up to 12.8 µM
Procedure, shortened: as §1

[8] = test system: CP211; assay: as above; conditions: P. falciparum in erythrocytes, SYBR Green DNA, 72 h; series mostly up to 12.8 µM
Procedure, shortened: as §1

[9] = test system: CP237; assay: as above; conditions: P. falciparum in erythrocytes, SYBR Green DNA, 72 h; series mostly up to 12.8 µM
Procedure, shortened: as §1

[10] = test system: CP247; assay: as above; conditions: P. falciparum in erythrocytes, SYBR Green DNA, 72 h; series mostly up to 12.8 µM
Procedure, shortened: as §1

[11] = test system: CP250; assay: as above; conditions: P. falciparum in erythrocytes, SYBR Green DNA, 72 h; series mostly up to 12.8 µM
Procedure, shortened: as §1

[12] = test system: CP268; assay: as above; conditions: P. falciparum in erythrocytes, SYBR Green DNA, 72 h; series mostly up to 12.8 µM
Procedure, shortened: as §1

[13] = test system: CP297; assay: as above; conditions: P. falciparum in erythrocytes, SYBR Green DNA, 72 h; series mostly up to 12.8 µM
Procedure, shortened: as §1

[14] = test system: DIV30; assay: as above; conditions: P. falciparum in erythrocytes, SYBR Green DNA, 72 h; series mostly up to 12.8 µM
Procedure, shortened: as §1

[15] = test system: Dd2; assay: as above; conditions: P. falciparum in erythrocytes, SYBR Green DNA, 72 h; series mostly up to 12.8 µM
Procedure, shortened: as §1

[16] = test system: JCK; assay: as above; conditions: P. falciparum in erythrocytes, SYBR Green DNA, 72 h; series mostly up to 12.8 µM
Procedure, shortened: as §1

[17] = test system: P93_24; assay: as above; conditions: P. falciparum in erythrocytes, SYBR Green DNA, 72 h; series mostly up to 12.8 µM
Procedure, shortened: as §1

[18] = test system: PAD; assay: as above; conditions: P. falciparum in erythrocytes, SYBR Green DNA, 72 h; series mostly up to 12.8 µM
Procedure, shortened: as §1

[19] = test system: PC15; assay: as above; conditions: P. falciparum in erythrocytes, SYBR Green DNA, 72 h; series mostly up to 12.8 µM
Procedure, shortened: as §1

[20] = test system: PC26; assay: as above; conditions: P. falciparum in erythrocytes, SYBR Green DNA, 72 h; series mostly up to 12.8 µM
Procedure, shortened: as §1

Chain of ATP-dependent 6-phosphofructokinase (Trypanosoma brucei brucei) (O15648 whole entry, looked up): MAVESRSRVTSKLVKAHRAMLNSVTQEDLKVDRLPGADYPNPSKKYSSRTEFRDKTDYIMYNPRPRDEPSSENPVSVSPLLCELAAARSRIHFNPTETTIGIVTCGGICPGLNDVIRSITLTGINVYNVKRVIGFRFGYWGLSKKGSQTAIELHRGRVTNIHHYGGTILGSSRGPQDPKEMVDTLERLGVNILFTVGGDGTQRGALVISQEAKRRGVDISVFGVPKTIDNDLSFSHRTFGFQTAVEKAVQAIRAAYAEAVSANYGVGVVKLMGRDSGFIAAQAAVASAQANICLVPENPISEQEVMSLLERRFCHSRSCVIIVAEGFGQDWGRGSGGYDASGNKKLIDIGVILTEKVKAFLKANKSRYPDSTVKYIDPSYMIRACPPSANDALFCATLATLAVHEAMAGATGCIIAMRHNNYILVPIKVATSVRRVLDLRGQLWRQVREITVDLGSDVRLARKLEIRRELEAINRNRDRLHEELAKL

SMILES	outcome [1]	Potency [2]	Potency [3]	Potency [4]	Potency [5]	Potency [6]	Potency [7]	Potency [8]	Potency [9]	Potency [10]	Potency [11]	Potency [12]	Potency [13]	Potency [14]	Potency [15]	Potency [16]	Potency [17]	Potency [18]	Potency [19]	Potency [20]
COc1c(O)cc2c(c1O)[C@@H]1O[C@@H](CO)[C@@H](O)[C@@H](O)[C@@H]1OC2=O	inactive	inactive	inactive	inactive	inactive	inactive	inactive	inactive	inactive	inactive	inactive	inactive	inactive	inactive	inactive	inactive	inactive	inactive	inactive	inactive
CC[C@H](NC(C)C)[C@H](O)c1ccc(O)c(O)c1	inactive	inactive	11.4 µM (active)	–	inactive	inactive	inactive	inactive	inactive	–	–	inactive	inactive	inactive	inactive	inactive	inactive	inactive	–	inactive
CC(=O)O[C@@H](C)C[N+](C)(C)C	inactive	inactive	inactive	inactive	inactive	inactive	inactive	inactive	inactive	inactive	inactive	inactive	inactive	inactive	inactive	inactive	inactive	–	inactive	inactive
C[C@H](NCCc1ccc(O)cc1)[C@@H](O)c1ccc(O)cc1	inactive	inactive	–	inactive	inactive	inactive	inactive	inactive	inactive	inactive	inactive	inactive	inactive	inactive	inactive	inactive	inactive	inactive	inactive	inactive
CCN[C@@H]1C[C@H](C)S(=O)(=O)c2sc(S(N)(=O)=O)cc21	inactive	–	inactive	inactive	inactive	inactive	inactive	inactive	inactive	inactive	inactive	inactive	inactive	inactive	inactive	inactive	inactive	inactive	inactive	inactive
CC(=O)Nc1c(I)c(C(=O)N[C@H]2[C@@H](O)[C@H](O)[C@H](CO)O[C@@H]2O)c(I)c(N(C)C(C)=O)c1I	inactive	inactive	inactive	inactive	inactive	inactive	inactive	inactive	inactive	inactive	inactive	inactive	inactive	inactive	inactive	inactive	inactive	inactive	inactive	inactive
C[n+]1ccccc1/C=N\O	inactive	inactive	inactive	inactive	inactive	inactive	inactive	inactive	inactive	inactive	inactive	inactive	inactive	inactive	inactive	inactive	inactive	inactive	inactive	inactive
C[C@@H](CN(C)C)CN1c2ccccc2CCc2ccccc21	inactive	–	inactive	inactive	–	–	–	–	–	inactive	inactive	inactive	inactive	–	–	inactive	–	inactive	inactive	–
CC1(C)O[C@@H]2C[C@H]3[C@H]4C[C@H](F)C5=CC(=O)C=C[C@@]5(C)[C@@H]4[C@H](O)C[C@]3(C)[C@]2(C(=O)CO)O1	inactive	inactive	inactive	inactive	inactive	inactive	inactive	inactive	inactive	inactive	inactive	inactive	inactive	inactive	inactive	inactive	inactive	inactive	inactive	inactive
O=C(O)/C=C\c1ccc(Cn2ccnc2)cc1	inactive	inactive	inactive	inactive	inactive	inactive	inactive	inactive	inactive	inactive	inactive	inactive	inactive	inactive	inactive	inactive	inactive	inactive	inactive	inactive
CO/N=C(/C(=O)NC1C(=O)N2C(C(=O)O)=C(CSc3nc(=O)c(O)nn3C)CSC12)c1csc(N)n1 (configuration not stated)	–	inactive	inactive	inactive	inactive	inactive	inactive	inactive	inactive	inactive	inactive	inactive	inactive	inactive	inactive	inactive	inactive	inactive	inactive	inactive
COc1ccc(C[C@@H]2c3cc(OC)c(OC)cc3CC[N@+]2(C)CCC(=O)OCCCCCOC(=O)CC[N@@+]2(C)CCc3cc(OC)c(OC)cc3[C@H]2Cc2ccc(OC)c(OC)c2)cc1OC	inactive	inactive	–	inactive	inactive	inactive	inactive	inactive	inactive	inactive	inactive	inactive	inactive	inactive	inactive	inactive	inactive	inactive	inactive	inactive
C[N+]1(C)CCC[C@@H](OC(=O)C(O)(c2ccccc2)c2ccccc2)C1	inactive	inactive	inactive	inactive	inactive	inactive	inactive	inactive	inactive	inactive	inactive	inactive	inactive	inactive	inactive	inactive	inactive	inactive	inactive	inactive
O=c1[nH]cnc2c1ncn2C1OC(CO)C(O)C1O (configuration not stated)	inactive	inactive	inactive	inactive	inactive	inactive	inactive	inactive	inactive	inactive	inactive	inactive	inactive	inactive	inactive	inactive	inactive	inactive	inactive	inactive
CN[C@@H]1[C@H](O[C@@H]2O[C@H](CO)[C@@H](N)[C@H](O)[C@@H]2O)O[C@H]2C[C@@H](N)[C@@H](O[C@H]3[C@@H](O)[C@H](O)[C@H](N)C[C@@H]3N)O[C@H]2[C@H]1O	inactive	inactive	inactive	inactive	inactive	inactive	inactive	inactive	inactive	inactive	inactive	inactive	inactive	inactive	inactive	inactive	inactive	inactive	inactive	inactive
CC1(C)S[C@@H]2[C@H](NC(=O)[C@H](C(=O)O)c3ccsc3)C(=O)N2[C@H]1C(=O)O	–	inactive	inactive	inactive	inactive	inactive	inactive	inactive	inactive	inactive	inactive	inactive	–	inactive	inactive	inactive	inactive	inactive	inactive	inactive
Cn1c(=O)c2c(ncn2C[C@@H](O)CO)n(C)c1=O	inactive	inactive	inactive	inactive	inactive	inactive	inactive	inactive	inactive	inactive	inactive	inactive	inactive	inactive	inactive	inactive	inactive	inactive	inactive	inactive
C[C@@H](C(=O)O)c1cccc(C(=O)c2ccccc2)c1	inactive	inactive	inactive	–	–	–	–	–	–	–	–	–	–	–	–	–	–	–	–	–
CN[C@@H](CC(C)C)C(=O)N[C@@H]1C(=O)N[C@H](CC(N)=O)C(=O)N[C@@H]2C(=O)N[C@H]3C(=O)N[C@H](C(=O)N[C@H](C(=O)O)c4cc(O)cc(O)c4-c4cc3ccc4O)[C@H](O)c3ccc(c(Cl)c3)Oc3cc2cc(c3O[C@H]2O[C@@H](CO)[C@@H](O)[C@@H](O)[C@@H]2O[C@@H]2C[C@](C)(N)[C@H](O)[C@H](C)O2)Oc2ccc(cc2Cl)[C@@H]1O	inactive	inactive	inactive	inactive	inactive	inactive	inactive	inactive	inactive	inactive	inactive	inactive	inactive	inactive	inactive	inactive	inactive	inactive	inactive	inactive
CCCN[C@@H](C)C(=O)Nc1ccccc1C	inactive	inactive	inactive	inactive	inactive	inactive	inactive	inactive	inactive	inactive	inactive	inactive	inactive	inactive	inactive	inactive	inactive	inactive	inactive	inactive
CCN1C(=O)N[C@@H](c2ccccc2)C1=O	inactive	inactive	inactive	inactive	inactive	inactive	inactive	inactive	inactive	inactive	inactive	inactive	inactive	inactive	inactive	inactive	inactive	inactive	inactive	inactive
C/C=C\C(=O)N(CC)c1ccccc1C	inactive	inactive	inactive	inactive	inactive	inactive	inactive	inactive	inactive	inactive	inactive	inactive	inactive	inactive	inactive	inactive	inactive	inactive	inactive	inactive
CC1(C)Oc2ccc(C#N)cc2[C@H](N2CCCC2=O)[C@H]1O	inactive	inactive	inactive	inactive	inactive	inactive	inactive	inactive	inactive	inactive	inactive	inactive	inactive	inactive	inactive	inactive	inactive	inactive	inactive	inactive
